# Assay results published in PubChem BioAssay (Tox21).
# Values without a mark were called inactive. Records with an inconclusive call do not appear. A call without a number means that no potency is given here. Calls of active or inactive are those of the source. Unless noted, calls come from the whole dose curve; as a rule, active = well fitted curve in the direction sought with a large enough effect in the repeat runs; inconclusive = weak or mixed curves; inactive = no such curve, though single readings can be large; an effect the other way counts as inactive or inconclusive.
# Experiments:
# [1] = qHTS assay to identify small molecule agonists of the progesterone receptor (PR) signaling pathway - cell viability counter screen (AID 1346799; calls by dose curve; note: nearly all actives have a fitted effect of over 45% in size; note: potency is the fitted concentration of half-maximal effect)
# Method in brief: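 HEK293T PR-UAS-bla, 3,000 cells/well, 2% charcoal-stripped FBS; 6 h settle, compound 16 h at 37C/5% CO2; LiveBLAzer 2 h RT, then CellTiter-Glo 30 min RT, luminescence read.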
# [2] = qHTS assay to identify small molecule antagonists of the TGF-beta/Smad signaling pathway - cell viability counter screen (AID 1346824); note: nearly all actives have a fitted effect of over 50% in size
# Method in brief: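 SBE-bla HEK 293T cells, incubated overnight, then compound plus 0.25 ng/mL TGF-beta1 (stock added) for 5 hr at 37 C. Viability was read in the same wells by CellTiter-Glo luminescence after 30 min at room temperature.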
# [3] = qHTS assay to identify small molecule agonists of the TGF-beta/Smad signaling pathway (AID 1346859; active = well fitted activation curve with a large enough effect in the signal ratio in the repeat runs, not every such curve was filed as active; the % refers to the signal ratio; note: series mostly up to about 77 µM)
# Method in brief: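 Read-out: fluorescence at 460 and 530 nm (405 nm excitation) after a 2 hr room-temperature incubation with beta-lactamase FRET substrate. SBE-bla HEK 293T cells had been treated with test compounds for 5 hr at 37 C.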
# [4] = molecular target: Thyrotropin-releasing hormone receptor (Homo sapiens) (UniProt P34981); assay: qHTS assay to identify small molecule antagonists of the thyrotropin-releasing hormone receptor (TRHR) signaling pathway (AID 1346877; active = well fitted inhibition curve with a large enough effect in the repeat runs, not every such curve was filed as active; note: series mostly up to about 51 µM)
# Method in brief: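 Overnight-plated (18 h, 37 °C) HEK293 cells expressing TRHR were dye-loaded 2 h, treated with compound, then stimulated with TRH at 1 nM final. Fluorescence intensity was captured every second for 3 min.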
# [5] = molecular target: Thyrotropin-releasing hormone receptor (Homo sapiens) (UniProt P34981); assay: qHTS assay to identify small molecule agonists of the thyrotropin-releasing hormone receptor (TRHR) signaling pathway (AID 1346891; calls by dose curve;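 note: HEK293 cells expressing TRHR with calcium dye readout; series mostly up to about 58 µM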)
# Method in brief: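 HEK293/TRHR cells, 1500 per well, 18 h 37 °C; Ca dye 2 h 37 °C; pin-tool compound addition (agonist mode); kinetic fluorescence 3 min, 1 s reads; 15 concentrations, triplicate.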
# [6] = Human pregnane X receptor (PXR) small molecule agonists, qHTS cell viability counter screen (AID 1346977); note: nearly all actives have a fitted effect of over 50% in size
# Method in brief: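 Fluorescence read-out (CellTiter-Fluor) of viability in PXR-Luc HepG2 cells, multiplexed with the luciferase agonist read. Compounds in DMSO added after 5hr plating; 24hr total exposure at 37C, 5% CO2.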
# [7] = Caspase-3/7 induction in HepG2 cells by small molecules, qHTS assay (AID 1346978); note: nearly all actives have a fitted effect of over 15% in size; note: potency is the fitted concentration of half-maximal effect
# Method in brief: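 Wild-type HepG2 cells, 2,000/well, settled 5 hr at 37 C and 5% CO2, then compound-treated for 17 hr; caspase-3/7 activity read by luminescent Caspase-Glo 3/7 after 30 min at room temperature.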
# [8] = Caspase-3/7 induction in CHO-K1 cells by small molecules, qHTS cell viability counter screen (AID 1346979); note: nearly all actives have a fitted effect of over 35% in size; note: potency is the fitted concentration of half-maximal effect
# Method in brief: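 CHO-K1 wt, 1,500 cells/well; 5hr pre-incubation 37C/5% CO2; compound pin transfer (DMSO); 16hr exposure; CellTiter-Fluor added, 1hr, fluorescence read.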
# [9] = Caspase-3/7 induction in CHO-K1 cells by small molecules, qHTS assay (AID 1346980); note: nearly all actives have a fitted effect of over 15% in size; note: potency is the fitted concentration of half-maximal effect
# Method in brief: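 Wild-type CHO-K1 cells exposed to compounds for 17hr at 37 C, 5% CO2. Caspase-3/7 activity then measured by Caspase-Glo 3/7 luminescence after 30min at room temperature.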
# [10] = Caspase-3/7 induction in HepG2 cells by small molecules, qHTS cell viability counter screen (AID 1346981); note: nearly all actives have a fitted effect of over 30% in size; note: potency is the fitted concentration of half-maximal effect; for activity change, negative = cytotoxicity: series mostly up to about 92 µM
# Method in brief: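 Treatment of HepG2 cells with DMSO-delivered compounds ran 16 hr at 37 C following a 5-hr pre-incubation of 2,000 cells/well. CellTiter-Fluor fluorescence, read after 1 hr, served as the viability measure in a qHTS format.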
# [11] = molecular target: Nuclear receptor subfamily 1 group I member 2 (Homo sapiens) (UniProt O75469); assay: Human pregnane X receptor (PXR) small molecule agonists, qHTS assay (AID 1346982); note: nearly all actives have a fitted effect of over 35% in size; note: potency is the fitted concentration of half-maximal effect
# Method in brief: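 Stable HepG2 line reporting PXR-mediated CYP3A4 expression via luciferase. Treatment: 24 hr with compounds in DMSO at 37 C. Detection: ONE-Glo luminescence.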
# [12] = molecular target: Cytochrome P450 2C9 (Homo sapiens) (UniProt P11712); assay: Cytochrome P450 Family 2 Subfamily C Member 9 (CYP2C9) small molecule antagonists: luciferase reporter qHTS assay (AID 1671198); note: nearly all actives have a fitted effect of over 50% in size; note: potency is the fitted concentration of half-maximal effect; for activity change, negative = inhibition: series mostly up to about 120 µM
# Method in brief: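 P450-Glo proluciferin substrate with CYP2C9 enzyme; 10 min RT preincubation, then NADPH regeneration 1 h at 37C; luciferin detection reagent 20 min RT, luminescence in relative luminescence units.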
# [13] = molecular target: Cytochrome P450 1A2 (Homo sapiens) (UniProt P05177); assay: Cytochrome P450 Family 1 Subfamily A Member 2 (CYP1A2) small molecule antagonists: luciferase reporter qHTS assay (AID 1671199); note: nearly all actives have a fitted effect of over 50% in size; note: potency is the fitted concentration of half-maximal effect; for activity change, negative = inhibition: series mostly up to about 120 µM
# Method in brief: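 Read-out is luminescence from luciferin detection reagent (20 min) proportional to CYP1A2 activity; compounds in DMSO preincubated 10 min with enzyme and proluciferin substrate, then NADPH regeneration solution, 1 h, room temperature.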
# [14] = molecular target: Voltage-gated inwardly rectifying potassium channel KCNH2 (Homo sapiens) (UniProt Q12809); assay: Human Ether-a-go-go-Related Gene (hERG) channel small molecule antagonists: fluorescence cell-based qHTS assay (AID 1671200); note: nearly all actives have a fitted effect of over 50% in size; note: potency is the fitted concentration of half-maximal effect;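 for activity change, negative = inhibition: hERG-expressing U2OS cells given a thallium stimulus after FluxOR II dye loading; series mostly up to about 77 µM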
# Method in brief: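 Read-out: thallium influx as a surrogate for potassium, tracked as fluorescence (480 nm ex/540 nm em) every second for 2 min after Stimulus Buffer addition in dye-loaded hERG-U2OS cells.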
# [15] = molecular target: Cytochrome P450 2C19 (Homo sapiens) (UniProt P33261); assay: Cytochrome P450 Family 2 Subfamily C Member 19 (CYP2C19) small molecule antagonists: luciferase reporter qHTS assay (AID 1671197); note: nearly all actives have a fitted effect of over 65% in size; note: potency is the fitted concentration of half-maximal effect; for activity change, negative = inhibition: series mostly up to about 120 µM
# Method in brief: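 Light output is proportional to CYP2C19 activity: proluciferin substrate is converted to luciferin, then detected by a luciferin detection reagent that also stops the 1 h, 37C NADPH-driven reaction. Ketoconazole serves as positive control.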
# [16] = molecular target: Cytochrome P450 2D6 (Homo sapiens) (UniProt P10635); assay: Cytochrome P450 Family 2 Subfamily D Member 6 (CYP2D6) small molecule antagonists: luciferase reporter qHTS assay (AID 1671196); note: nearly all actives have a fitted effect of over 50% in size; note: potency is the fitted concentration of half-maximal effect; for activity change, negative = inhibition: series mostly up to about 120 µM
# Method in brief: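 Chemicals tested for interference with CYP2D6 activity; proluciferin substrate, NADPH regeneration, 1 h at room temperature, luminescent detection.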
# [17] = molecular target: Nuclear receptor subfamily 1 group I member 2 (Rattus norvegicus) (UniProt Q9R1A7); assay: Rat pregnane X receptor (rPXR) activation by small molecules, qHTS assay (AID 1346983); details: rPXR luciferase reporter cells, One-Glo luminescence, 24 h; max activation: stronger effect = higher value; note: nearly all actives have a fitted effect of over 20% in size
# Method in brief: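 Cell-based rPXR activation assay: rPXR cells, 2,000 per well, rested 5hr at 37 C, then exposed to compounds in DMSO for 24 hr at 37 C. Luciferase activity read by One-Glo luminescence after 30 min at room temperature.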
# [18] = qHTS assay to identify small molecule agonists of the TGF-beta/Smad signaling pathway - cell viability counter screen (AID 1346829); note: top concentration of the series differs between compounds; nearly all actives have a fitted effect of over 45% in size
# Method in brief: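 Here the cytotoxicity of library compounds is measured in SBE-bla HEK 293T cells treated for 5 hr, using CellTiter-Glo added to wells already read for the beta-lactamase reporter.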
# Sequence of Cytochrome P450 2C19 (Homo sapiens) (P33261 whole entry, looked up): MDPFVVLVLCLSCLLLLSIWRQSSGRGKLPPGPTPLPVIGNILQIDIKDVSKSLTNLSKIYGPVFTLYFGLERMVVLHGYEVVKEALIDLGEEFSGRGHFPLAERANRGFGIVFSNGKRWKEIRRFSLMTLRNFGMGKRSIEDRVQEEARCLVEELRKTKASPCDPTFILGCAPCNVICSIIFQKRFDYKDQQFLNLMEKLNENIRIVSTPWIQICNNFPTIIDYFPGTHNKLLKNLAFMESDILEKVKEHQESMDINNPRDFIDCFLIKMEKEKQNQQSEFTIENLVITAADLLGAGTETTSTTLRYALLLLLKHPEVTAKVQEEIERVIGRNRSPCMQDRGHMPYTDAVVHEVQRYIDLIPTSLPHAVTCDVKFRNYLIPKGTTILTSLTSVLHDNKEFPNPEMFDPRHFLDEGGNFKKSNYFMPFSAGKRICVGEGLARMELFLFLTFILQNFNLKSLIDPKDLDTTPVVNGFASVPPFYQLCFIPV
# Sequence of Cytochrome P450 2C9 (Homo sapiens) (P11712 whole entry, looked up): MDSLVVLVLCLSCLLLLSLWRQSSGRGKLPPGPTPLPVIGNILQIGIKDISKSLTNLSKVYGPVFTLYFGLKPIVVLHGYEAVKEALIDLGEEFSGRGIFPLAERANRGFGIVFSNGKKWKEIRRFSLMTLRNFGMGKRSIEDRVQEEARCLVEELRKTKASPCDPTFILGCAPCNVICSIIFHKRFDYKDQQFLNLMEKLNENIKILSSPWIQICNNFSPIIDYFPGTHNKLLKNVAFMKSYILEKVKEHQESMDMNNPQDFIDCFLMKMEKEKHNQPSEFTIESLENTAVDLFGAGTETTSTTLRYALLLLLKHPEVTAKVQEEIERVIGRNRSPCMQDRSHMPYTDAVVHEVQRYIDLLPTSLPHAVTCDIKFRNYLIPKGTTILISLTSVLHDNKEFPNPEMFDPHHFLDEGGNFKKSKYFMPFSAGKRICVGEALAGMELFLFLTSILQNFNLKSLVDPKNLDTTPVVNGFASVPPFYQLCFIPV
# Sequence of Nuclear receptor subfamily 1 group I member 2 (Homo sapiens) (O75469 whole entry, looked up): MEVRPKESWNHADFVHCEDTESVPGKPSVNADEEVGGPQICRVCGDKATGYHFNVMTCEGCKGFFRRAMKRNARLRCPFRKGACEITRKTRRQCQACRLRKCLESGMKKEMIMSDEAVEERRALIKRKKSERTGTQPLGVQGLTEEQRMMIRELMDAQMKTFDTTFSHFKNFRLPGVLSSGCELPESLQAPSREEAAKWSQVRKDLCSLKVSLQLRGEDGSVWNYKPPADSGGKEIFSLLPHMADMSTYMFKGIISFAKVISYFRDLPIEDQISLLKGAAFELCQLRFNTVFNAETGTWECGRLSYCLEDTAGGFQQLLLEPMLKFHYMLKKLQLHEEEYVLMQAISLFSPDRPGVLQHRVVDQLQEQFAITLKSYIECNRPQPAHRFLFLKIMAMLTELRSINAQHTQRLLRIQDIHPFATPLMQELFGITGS
# Sequence of Cytochrome P450 1A2 (Homo sapiens) (P05177 whole entry, looked up): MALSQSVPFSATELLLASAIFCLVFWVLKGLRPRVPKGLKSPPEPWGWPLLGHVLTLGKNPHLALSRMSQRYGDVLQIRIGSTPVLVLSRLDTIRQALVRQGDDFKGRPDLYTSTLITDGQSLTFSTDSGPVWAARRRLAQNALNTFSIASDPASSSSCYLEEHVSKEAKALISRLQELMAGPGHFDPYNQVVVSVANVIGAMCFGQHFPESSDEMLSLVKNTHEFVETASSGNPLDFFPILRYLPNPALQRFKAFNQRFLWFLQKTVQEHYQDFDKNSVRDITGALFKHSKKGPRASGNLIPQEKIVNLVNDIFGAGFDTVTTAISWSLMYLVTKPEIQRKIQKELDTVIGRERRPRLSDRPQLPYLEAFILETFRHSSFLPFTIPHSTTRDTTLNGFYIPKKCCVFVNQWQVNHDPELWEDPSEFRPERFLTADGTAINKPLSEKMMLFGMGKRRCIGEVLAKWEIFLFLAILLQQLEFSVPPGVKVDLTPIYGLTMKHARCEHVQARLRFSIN
# Sequence of Thyrotropin-releasing hormone receptor (Homo sapiens) (P34981 whole entry, looked up): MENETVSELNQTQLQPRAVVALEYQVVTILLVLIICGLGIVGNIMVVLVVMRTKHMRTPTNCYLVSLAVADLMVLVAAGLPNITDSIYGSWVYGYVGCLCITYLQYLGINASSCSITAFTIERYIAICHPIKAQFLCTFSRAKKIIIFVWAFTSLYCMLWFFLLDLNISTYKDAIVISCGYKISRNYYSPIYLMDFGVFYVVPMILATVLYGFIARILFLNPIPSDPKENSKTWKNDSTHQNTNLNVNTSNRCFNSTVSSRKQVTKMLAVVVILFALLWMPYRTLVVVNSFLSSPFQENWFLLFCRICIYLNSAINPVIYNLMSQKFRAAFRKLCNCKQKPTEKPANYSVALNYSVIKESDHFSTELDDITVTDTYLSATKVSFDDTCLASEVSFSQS
# Sequence of Voltage-gated inwardly rectifying potassium channel KCNH2 (Homo sapiens) (Q12809 whole entry, looked up): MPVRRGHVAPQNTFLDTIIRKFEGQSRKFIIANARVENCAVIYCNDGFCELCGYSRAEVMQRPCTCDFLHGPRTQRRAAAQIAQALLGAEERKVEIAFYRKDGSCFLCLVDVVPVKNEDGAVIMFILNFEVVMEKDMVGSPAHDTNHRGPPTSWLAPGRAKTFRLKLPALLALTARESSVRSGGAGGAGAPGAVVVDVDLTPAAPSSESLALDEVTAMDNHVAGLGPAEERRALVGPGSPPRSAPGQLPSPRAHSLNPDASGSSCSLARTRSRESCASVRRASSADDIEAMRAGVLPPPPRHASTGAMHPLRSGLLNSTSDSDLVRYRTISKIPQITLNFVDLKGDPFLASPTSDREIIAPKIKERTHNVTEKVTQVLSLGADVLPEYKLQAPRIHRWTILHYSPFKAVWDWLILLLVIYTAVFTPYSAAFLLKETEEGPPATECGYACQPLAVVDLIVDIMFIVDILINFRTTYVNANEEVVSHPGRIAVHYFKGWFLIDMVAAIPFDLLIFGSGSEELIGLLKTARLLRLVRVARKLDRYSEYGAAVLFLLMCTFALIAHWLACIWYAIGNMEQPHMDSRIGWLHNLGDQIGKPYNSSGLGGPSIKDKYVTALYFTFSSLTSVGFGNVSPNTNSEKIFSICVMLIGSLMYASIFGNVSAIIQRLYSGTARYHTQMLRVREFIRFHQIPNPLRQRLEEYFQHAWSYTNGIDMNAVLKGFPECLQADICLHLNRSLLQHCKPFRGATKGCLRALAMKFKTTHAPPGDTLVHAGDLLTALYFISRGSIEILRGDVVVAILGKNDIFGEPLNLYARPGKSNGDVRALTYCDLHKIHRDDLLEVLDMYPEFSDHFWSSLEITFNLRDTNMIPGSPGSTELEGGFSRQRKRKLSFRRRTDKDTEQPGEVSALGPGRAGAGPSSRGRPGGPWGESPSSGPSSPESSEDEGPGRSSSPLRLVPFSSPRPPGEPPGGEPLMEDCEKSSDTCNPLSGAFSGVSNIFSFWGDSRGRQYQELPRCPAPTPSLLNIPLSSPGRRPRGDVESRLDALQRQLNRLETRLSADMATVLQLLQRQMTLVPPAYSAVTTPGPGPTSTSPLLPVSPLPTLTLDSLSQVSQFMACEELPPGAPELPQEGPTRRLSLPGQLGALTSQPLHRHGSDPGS
# Sequence of Cytochrome P450 2D6 (Homo sapiens) (P10635 whole entry, looked up): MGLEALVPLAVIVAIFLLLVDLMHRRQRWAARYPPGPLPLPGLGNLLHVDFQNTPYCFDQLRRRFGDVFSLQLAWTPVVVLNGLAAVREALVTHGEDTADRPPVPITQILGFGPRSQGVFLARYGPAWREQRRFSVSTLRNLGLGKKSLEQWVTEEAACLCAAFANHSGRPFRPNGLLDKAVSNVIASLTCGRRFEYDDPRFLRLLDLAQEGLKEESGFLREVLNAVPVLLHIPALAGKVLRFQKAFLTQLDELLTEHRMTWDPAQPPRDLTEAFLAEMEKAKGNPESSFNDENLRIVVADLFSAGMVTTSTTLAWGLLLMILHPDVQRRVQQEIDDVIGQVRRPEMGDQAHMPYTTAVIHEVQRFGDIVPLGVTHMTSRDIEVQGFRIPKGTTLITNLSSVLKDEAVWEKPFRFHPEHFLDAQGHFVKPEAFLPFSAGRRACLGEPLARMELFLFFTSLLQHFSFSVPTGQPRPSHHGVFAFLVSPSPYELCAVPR
# Sequence of Nuclear receptor subfamily 1 group I member 2 (Rattus norvegicus) (Q9R1A7 whole entry, looked up): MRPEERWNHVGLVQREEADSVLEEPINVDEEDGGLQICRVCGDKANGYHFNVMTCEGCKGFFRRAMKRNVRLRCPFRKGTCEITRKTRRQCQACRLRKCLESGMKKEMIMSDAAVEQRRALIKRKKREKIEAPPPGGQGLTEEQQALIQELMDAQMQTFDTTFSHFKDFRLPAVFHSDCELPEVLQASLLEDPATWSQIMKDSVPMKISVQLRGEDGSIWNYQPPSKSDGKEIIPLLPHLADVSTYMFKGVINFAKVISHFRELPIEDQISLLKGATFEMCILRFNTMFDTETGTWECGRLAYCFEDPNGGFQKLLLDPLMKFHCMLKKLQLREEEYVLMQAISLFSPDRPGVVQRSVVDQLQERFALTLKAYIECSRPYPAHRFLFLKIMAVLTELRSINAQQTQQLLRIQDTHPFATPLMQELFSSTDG
structure (smiles),measurement,setting,value
O=C1OCc2ccccc21,Potency,[1],inactive
same,Potency,[2],inactive
same,outcome,[3],inactive
same,Potency,[4],inactive
same,Potency,[5],inactive
same,Potency,[6],inactive
same,Potency,[7],inactive
same,Potency,[8],inactive
same,Potency,[9],inactive
same,Potency,[10],inactive
same,Potency,[11],inactive
same,Potency,[12],inactive
same,Potency,[13],inactive
same,Potency,[14],inactive
C1=CCCC1,Potency,[1],inactive
same,Potency,[2],inactive
same,outcome,[3],inactive
same,Potency,[4],inactive
same,Potency,[5],inactive
same,Potency,[6],inactive
same,Potency,[7],inactive
same,Potency,[8],inactive
same,Potency,[9],inactive
same,Potency,[10],inactive
same,Potency,[11],inactive
same,Potency,[15],inactive
same,Potency,[12],inactive
same,Potency,[14],inactive
CC(C)(C)c1cc(CCC(=O)OCCSCCOC(=O)CCc2cc(C(C)(C)C)c(O)c(C(C)(C)C)c2)cc(C(C)(C)C)c1O,Potency,[1],inactive
same,Potency,[2],inactive
same,outcome,[3],inactive
same,Potency,[4],inactive
same,Potency,[7],inactive
same,Potency,[8],inactive
same,Potency,[9],inactive
same,Potency,[10],inactive
same,Potency,[11],inactive
same,Potency,[16],inactive
same,Potency,[15],8.71 µM (active)
same,Potency,[12],2.19 µM (active)
same,Potency,[13],inactive
same,Potency,[14],inactive
COc1cccc(-c2ccc(/C=C\CN3CCCCCC3)cc2Cl)c1,Potency,[1],inactive
same,Potency,[2],inactive
same,outcome,[3],inactive
same,Potency,[4],inactive
same,Potency,[5],inactive
same,Potency,[16],2.51 µM (active)
same,Potency,[15],44.6 µM (active)
same,Potency,[14],1.22 µM (active)
CCCCCCCCCCCC(=O)Cl,Potency,[1],inactive
same,Potency,[2],inactive
same,outcome,[3],inactive
same,Potency,[4],inactive
same,Potency,[5],inactive
same,Potency,[6],inactive
same,Potency,[7],inactive
same,Potency,[8],inactive
same,Potency,[9],inactive
same,Potency,[10],inactive
same,Potency,[11],inactive
same,Potency,[16],inactive
same,Potency,[13],inactive
same,Potency,[14],inactive
O=C1OC(O)C(C(Cl)Cl)=C1Cl (stereo not drawn),Potency,[1],inactive
same,Potency,[2],inactive
same,outcome,[3],inactive
same,Potency,[4],inactive
same,Potency,[5],inactive
same,Potency,[7],inactive
same,Potency,[8],17.8 µM (active)
same,Potency,[9],inactive
same,Potency,[10],50 µM (active)
same,Potency,[11],22.4 µM (active)
same,Potency,[16],inactive
same,Potency,[15],inactive
same,Potency,[12],inactive
same,Potency,[13],inactive
same,Potency,[14],inactive
CN(C)CCOc1ccc(/C(=C(/CCCl)c2ccccc2)c2ccccc2)cc1,Potency,[1],57.2 µM (active)
same,Potency,[2],inactive
same,outcome,[3],inactive
same,Potency,[4],inactive
same,Potency,[5],inactive
same,Potency,[7],57.2 µM (active)
same,Potency,[8],51 µM (active)
same,Potency,[9],51 µM (active)
same,Potency,[10],57.2 µM (active)
same,max activation,[17],-3.02%
same,Potency,[15],52.8 µM (active)
CC(C)c1ccc2sc3ccccc3c(=O)c2c1,Potency,[1],inactive
same,Potency,[2],inactive
same,Potency,[18],inactive
same,Potency,[6],inactive
same,Potency,[7],inactive
same,Potency,[8],inactive
same,Potency,[9],inactive
same,Potency,[10],inactive
same,Potency,[11],17.2 µM (active)
same,Potency,[16],28.3 µM (active)
same,Potency,[15],7.96 µM (active)
same,Potency,[13],7.1 µM (active)
same,Potency,[14],inactive
N#Cc1ccc(C/C(=N/NC(=O)Nc2ccc(OC(F)(F)F)cc2)c2cccc(C(F)(F)F)c2)cc1,Potency,[1],inactive
same,Potency,[2],inactive
same,outcome,[3],inactive
same,Potency,[4],inactive
same,Potency,[5],inactive
same,Potency,[6],inactive
same,Potency,[7],inactive
same,Potency,[9],inactive
same,Potency,[10],inactive
same,Potency,[11],54.5 µM (active)
same,Potency,[16],39.9 µM (active)
same,Potency,[15],12.6 µM (active)
same,Potency,[12],22.4 µM (active)
same,Potency,[13],25.2 µM (active)
O=C(O)C[C@H](O)C[C@H](O)/C=C/c1c(C2CC2)nc2ccccc2c1-c1ccc(F)cc1,Potency,[1],0.651 µM (active)
same,"viability change, negative = cytotoxic",[2],0.256% [at 15.8 µM]
same,activation,[3],-0.423% [at 15.8 µM]
same,"activity, negative = inhibition",[4],1.91% [at 10.5 µM]
same,activation,[5],-0.474% [at 11.8 µM]
same,"activity change, negative = cytotoxicity",[6],-7.27% [at 19 µM]
same,Potency,[7],10.3 µM (active)
same,Potency,[9],5.8 µM (active)
same,"activity change, negative = cytotoxicity",[10],-8.1% [at 19 µM]
same,activation,[11],12.4% [at 19 µM]
same,"activity change, negative = inhibition",[16],-0.811% [at 23.6 µM]
same,"activity change, negative = inhibition",[15],11.6% [at 23.6 µM]
same,"activity change, negative = inhibition",[14],2.63% [at 15.8 µM]
CCOc1nc(F)cc2nc(S(=O)(=O)Nc3c(Cl)cccc3C(=O)OC)nn12,Potency,[1],inactive
same,Potency,[2],inactive
same,outcome,[3],inactive
same,Potency,[4],inactive
same,Potency,[5],inactive
same,Potency,[7],inactive
same,Potency,[8],inactive
same,Potency,[9],inactive
same,Potency,[10],inactive
same,Potency,[11],inactive
same,Potency,[16],inactive
same,Potency,[15],inactive
same,Potency,[14],inactive
CCCCNc1ccc(NCCCC)c2c1C(=O)c1ccccc1C2=O,"activity change, negative = cytotoxicity",[1],-18.3% [at 19 µM]
same,"viability change, negative = cytotoxic",[2],4.33% [at 15.8 µM]
same,activation,[3],0.206% [at 15.8 µM]
same,"activity, negative = inhibition",[4],0.3% [at 10.5 µM]
same,activation,[5],-0.167% [at 11.8 µM]
same,caspase activation,[7],-1.98% [at 19 µM]
same,Potency,[8],13 µM (active)
same,caspase-3/7 activation,[9],2.79% [at 19 µM]
same,"activity change, negative = cytotoxicity",[10],-16.6% [at 19 µM]
same,activation,[11],2.95% [at 19 µM]
same,"activity change, negative = inhibition",[16],0.95% [at 23.6 µM]
same,"activity change, negative = inhibition",[15],-5.26% [at 23.6 µM]
same,"activity change, negative = inhibition",[12],-1.25% [at 23.6 µM]
same,Potency,[13],3.79 µM (active)
same,"activity change, negative = inhibition",[14],-6.35% [at 15.8 µM]
